Source: PubChem BioAssay (Tox21)
Records with an inconclusive call do not appear. Calls of active or inactive are those of the source. Calls follow the shape of the dose curve; as a rule, active = well fitted inhibition curve with a large enough effect in the repeat runs; inconclusive = weak or mixed curves; inactive = no such curve, though single readings can be large or run the other way.

Experiment: qHTS assay to identify small molecule antagonists of the estrogen related receptor (ERR) signaling pathway (AID 1224819; also: nearly all actives have a fitted effect of over 50% in size)
Details: ERR reporter cell line, luciferase inhibition; series mostly up to 46.1 µM; activity change, negative = inhibition: at the top concentration
Text: National Center for Advancing Translational Sciences [NCATS]
NIH Chemical Genomics Center [NCGC]
U.S. Environmental Protection Agency [EPA]
National Institutes of Environmental Health Sciences [NIEHS]
National Toxicology Program [NTP]
U.S. Food and Drug Administration [FDA]
Estrogen related receptors (ERRs), the first orphan nuclear receptors discovered, play an important role in the control of cellular energy metabolism. ERRs are required for high-energy production in response to the environmental challenges. ERR-alpha was also identified as an adverse marker for breast cancer progression; ERR-alpha-positive tumors have a poor prognosis. To screen and to identify environmental compounds that perturb the ERR signaling pathways could provide valuable information for potential therapeutic or preventive measures in the treatment of metabolic disease. For identifying ERR antagonists, ERR cell line (provided by NTP) has been used to screen LOPAC library.
Tox21 Assay Protocol Summary:
The ERR cells were dispensed at 2,000 cells/5 ul/well in 1536-well white plates using a Multidrop dispenser. After the assay plates were incubated at a 37 C/5% CO2 incubator for 6 hours, 23 nL of compounds dissolved in DMSO, positive and negative controls or DMSO only was transferred to the assay plate by a pin tool. The plates were incubated at 37 C for 18 hours. 4 ul/well of One-Glo reagent was added into the assay plates using a Flying Reagent Dispenser. After 30 min incubation at room temperature, the luminescence intensity in the plates was measured using a ViewLux plate reader.
% is scaled to controls: 0 for no effect and ±100 for the full control effect.

| Compound | activity change, negative = inhibition |
| --- | --- |
| COc1ccc(C2CNC(=O)C2)cc1OC1CCCC1 (stereo unspecified) | -12.2% (inactive) |
| CN1CCN(CC(=O)N2c3ccccc3C(=O)Nc3cccnc32)CC1 | -6.76% (inactive) |
| COC(=O)[C@@H]1[C@H]2C[C@H]3c4[nH]c5ccccc5c4CCN3C[C@@H]2CC[C@@H]1O | 35.2% (inactive) |
| C[C@@H](O)[C@H]1C(=O)N2C(C(=O)O)=C(SCCN=CN)C[C@H]12 | 1.66% (inactive) |
| O=C(NCCN1CCOCC1)c1ccc(Cl)cc1 | 9.51% (inactive) |
| NCCS | 9.05% (inactive) |
| NC(CO)C(=O)NNCc1ccc(O)c(O)c1O (stereo unspecified) | 3.37% (inactive) |
| CCN(CC)CC(=O)Nc1c(C)cccc1C | 13.5% (inactive) |
| CC(=O)CCCCn1c(=O)c2c(ncn2C)n(C)c1=O | -0.424% (inactive) |
| COc1ccc2c(c1OC)C(=O)O[C@@H]2[C@H]1c2c(cc3c(c2OC)OCO3)CCN1C | -10% (inactive) |
| Cc1cccc(C)c1OCC(C)N (stereo unspecified) | 13.5% (inactive) |
